Laboratory results reported in the supplement of paper PMC10849652.
About 7,900 targets were measured; listed, in parts, are those with a hit and a random draw of the rest. About 0.6% of all pairs of compound and target were hits. A number with no mark means an inactive call.

How the values were obtained:
Experiment in all cases: log2 fold change, soluble protein after heating vs DMSO (PISA); higher = thermal stabilisation; K562 cells, 10 uM, 30 min; active = over 0.2 and 3.5 SD of the protein, either way, in both replicates (recomputed)
erlotinib = compound: C#Cc1cccc(Nc2ncnc3cc(OCCOC)c(OCCOC)cc23)c1 [erlotinib]
Procedure, shortened: (§1)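 K562 cells at 2×10^6 cells/mL were treated with 10 μM compound for 30 min. Aliquots were heated for 3 min across 48°C-58°C, pooled, and extracted in PBS with 0.5% NP-40 at 4°C; soluble protein was the supernatant after 21,000xg for 90 min. Soluble protein was quantified by TMTpro 16plex LC-MS/MS with channel sums equalised, and reported as log2 fold change in thermal stability against DMSO controls, with values from duplicates.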

[1] = compound: C/C(=N\NC(=O)C1=CC(=CC=C1)S(=O)(=O)N2CCOCC2)/C3=C(C=CC(=C3)Cl)O
Procedure, shortened: as §1

[2] = compound: C1=CC(=C(C=C1Cl)C2=NC3=NC=CN=C3C(=N2)NC4=CC=NC=C4)F
Procedure, shortened: as §1

[3] = compound: C1=CC(=CC=C1C2=NC3=C(N2)C=C(C=C3)C(=O)N)OC4=CC=C(C=C4)Cl
Procedure, shortened: as §1

[4] = compound: C1=CC2=C(C=CC(=C2)/C=C\3/C(=O)NC(=NCC4=CC=CS4)S3)N=C1
Procedure, shortened: as §1

[5] = compound: C1=CC2=NC=CN=C2C=C1/C=C/3\C(=O)NC(=O)S3
Procedure, shortened: as §1

[6] = compound: C1=CC=C(C=C1)C2=NC(=C(N2)C3=CC=NC=C3)C4=CC(=C(C=C4)Cl)O
Procedure, shortened: as §1

[7] = compound: C1=CC=C2C(=C1)C3=NNC4=CC=CC(=C43)C2=O
Procedure, shortened: as §1

[8] = compound: C1CCN(C1)C(=O)NC2=CC=CC(=C2)NC3=NC=C(C(=N3)NCCC4=CN=CN4)Br
Procedure, shortened: as §1

[9] = compound: C1CN(CCC1(CC2=CC=C(C=C2)Cl)N)C3=NC=NC4=C3C=CN4
Procedure, shortened: as §1

Chain of UniProt Q9Y4P1 (Q9Y4P1 whole entry, looked up): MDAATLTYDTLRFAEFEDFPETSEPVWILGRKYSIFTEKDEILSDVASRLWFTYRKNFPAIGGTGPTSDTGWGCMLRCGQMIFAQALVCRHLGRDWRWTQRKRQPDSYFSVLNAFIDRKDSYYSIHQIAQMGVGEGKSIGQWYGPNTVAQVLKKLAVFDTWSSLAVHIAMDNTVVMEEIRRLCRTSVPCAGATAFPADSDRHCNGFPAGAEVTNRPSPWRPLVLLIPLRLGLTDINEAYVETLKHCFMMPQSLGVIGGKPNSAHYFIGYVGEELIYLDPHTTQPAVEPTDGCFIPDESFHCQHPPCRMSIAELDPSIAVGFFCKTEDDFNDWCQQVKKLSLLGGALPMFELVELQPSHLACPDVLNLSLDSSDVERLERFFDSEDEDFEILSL
Chain of UniProt P31749 (P31749 whole entry, looked up): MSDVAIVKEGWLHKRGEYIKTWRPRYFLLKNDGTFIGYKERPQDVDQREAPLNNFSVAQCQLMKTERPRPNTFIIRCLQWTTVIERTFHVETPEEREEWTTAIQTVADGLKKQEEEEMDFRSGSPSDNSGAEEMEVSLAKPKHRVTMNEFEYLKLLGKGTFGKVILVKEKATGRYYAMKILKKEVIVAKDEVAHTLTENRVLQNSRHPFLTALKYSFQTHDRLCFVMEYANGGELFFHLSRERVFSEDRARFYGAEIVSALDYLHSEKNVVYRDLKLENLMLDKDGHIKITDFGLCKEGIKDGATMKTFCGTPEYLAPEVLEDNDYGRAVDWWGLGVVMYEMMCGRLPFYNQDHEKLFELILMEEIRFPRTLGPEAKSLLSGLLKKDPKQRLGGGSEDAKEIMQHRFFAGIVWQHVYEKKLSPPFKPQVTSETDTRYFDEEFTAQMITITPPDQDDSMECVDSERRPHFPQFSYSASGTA
Chain of UniProt Q9NXW9 (Q9NXW9 whole entry, looked up): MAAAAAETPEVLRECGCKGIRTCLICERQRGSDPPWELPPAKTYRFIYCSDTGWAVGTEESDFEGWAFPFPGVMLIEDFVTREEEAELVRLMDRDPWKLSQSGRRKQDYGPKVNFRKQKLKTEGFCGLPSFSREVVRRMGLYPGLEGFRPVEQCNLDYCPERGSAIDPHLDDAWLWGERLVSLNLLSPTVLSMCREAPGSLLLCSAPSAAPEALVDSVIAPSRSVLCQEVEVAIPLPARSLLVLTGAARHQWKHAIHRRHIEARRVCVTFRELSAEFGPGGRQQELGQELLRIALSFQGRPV
Chain of UniProt Q92560 (Q92560 whole entry, looked up): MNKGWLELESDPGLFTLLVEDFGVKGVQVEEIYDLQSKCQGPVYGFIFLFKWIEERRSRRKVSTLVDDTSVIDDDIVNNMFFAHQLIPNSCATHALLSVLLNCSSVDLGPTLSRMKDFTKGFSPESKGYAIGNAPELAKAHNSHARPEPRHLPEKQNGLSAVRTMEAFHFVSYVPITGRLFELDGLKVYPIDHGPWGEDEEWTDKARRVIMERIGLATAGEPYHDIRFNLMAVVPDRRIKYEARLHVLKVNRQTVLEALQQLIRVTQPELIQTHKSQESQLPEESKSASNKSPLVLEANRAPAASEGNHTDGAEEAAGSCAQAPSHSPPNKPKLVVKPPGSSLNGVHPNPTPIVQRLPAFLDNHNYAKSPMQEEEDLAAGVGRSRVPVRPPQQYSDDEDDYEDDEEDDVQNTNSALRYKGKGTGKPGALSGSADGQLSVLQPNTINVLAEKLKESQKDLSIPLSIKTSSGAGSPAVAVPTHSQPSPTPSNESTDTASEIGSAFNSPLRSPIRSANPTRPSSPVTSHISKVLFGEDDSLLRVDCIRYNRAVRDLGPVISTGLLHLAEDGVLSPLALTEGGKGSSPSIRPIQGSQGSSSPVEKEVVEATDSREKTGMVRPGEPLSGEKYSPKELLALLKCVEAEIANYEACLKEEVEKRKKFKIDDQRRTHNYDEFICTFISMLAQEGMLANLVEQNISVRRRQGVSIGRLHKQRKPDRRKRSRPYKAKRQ
Chain of UniProt O94973 (O94973 whole entry, looked up): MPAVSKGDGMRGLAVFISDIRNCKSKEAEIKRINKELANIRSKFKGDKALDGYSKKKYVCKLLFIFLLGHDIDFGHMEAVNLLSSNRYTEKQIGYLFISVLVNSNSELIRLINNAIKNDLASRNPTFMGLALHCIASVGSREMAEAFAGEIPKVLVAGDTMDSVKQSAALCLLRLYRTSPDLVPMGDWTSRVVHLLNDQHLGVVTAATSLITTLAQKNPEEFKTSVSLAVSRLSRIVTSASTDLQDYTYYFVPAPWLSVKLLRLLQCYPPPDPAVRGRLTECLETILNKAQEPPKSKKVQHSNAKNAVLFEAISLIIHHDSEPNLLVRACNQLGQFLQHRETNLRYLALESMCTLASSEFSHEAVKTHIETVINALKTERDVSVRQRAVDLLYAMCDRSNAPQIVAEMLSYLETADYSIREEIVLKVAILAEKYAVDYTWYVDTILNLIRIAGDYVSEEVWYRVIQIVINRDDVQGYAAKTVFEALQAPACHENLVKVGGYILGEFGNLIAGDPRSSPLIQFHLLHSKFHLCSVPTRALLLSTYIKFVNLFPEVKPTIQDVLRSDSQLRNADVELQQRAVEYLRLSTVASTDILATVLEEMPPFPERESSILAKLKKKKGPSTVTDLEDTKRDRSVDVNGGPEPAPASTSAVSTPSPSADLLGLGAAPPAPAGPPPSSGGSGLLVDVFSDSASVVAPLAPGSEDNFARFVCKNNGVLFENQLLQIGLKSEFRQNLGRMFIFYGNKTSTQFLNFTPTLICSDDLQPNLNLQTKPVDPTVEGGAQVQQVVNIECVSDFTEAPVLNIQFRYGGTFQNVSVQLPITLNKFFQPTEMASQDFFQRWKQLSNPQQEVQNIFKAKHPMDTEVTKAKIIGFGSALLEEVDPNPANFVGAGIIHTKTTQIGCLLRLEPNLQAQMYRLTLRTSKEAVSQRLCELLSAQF
Chain of UniProt Q9ULC5 (Q9ULC5 whole entry, looked up): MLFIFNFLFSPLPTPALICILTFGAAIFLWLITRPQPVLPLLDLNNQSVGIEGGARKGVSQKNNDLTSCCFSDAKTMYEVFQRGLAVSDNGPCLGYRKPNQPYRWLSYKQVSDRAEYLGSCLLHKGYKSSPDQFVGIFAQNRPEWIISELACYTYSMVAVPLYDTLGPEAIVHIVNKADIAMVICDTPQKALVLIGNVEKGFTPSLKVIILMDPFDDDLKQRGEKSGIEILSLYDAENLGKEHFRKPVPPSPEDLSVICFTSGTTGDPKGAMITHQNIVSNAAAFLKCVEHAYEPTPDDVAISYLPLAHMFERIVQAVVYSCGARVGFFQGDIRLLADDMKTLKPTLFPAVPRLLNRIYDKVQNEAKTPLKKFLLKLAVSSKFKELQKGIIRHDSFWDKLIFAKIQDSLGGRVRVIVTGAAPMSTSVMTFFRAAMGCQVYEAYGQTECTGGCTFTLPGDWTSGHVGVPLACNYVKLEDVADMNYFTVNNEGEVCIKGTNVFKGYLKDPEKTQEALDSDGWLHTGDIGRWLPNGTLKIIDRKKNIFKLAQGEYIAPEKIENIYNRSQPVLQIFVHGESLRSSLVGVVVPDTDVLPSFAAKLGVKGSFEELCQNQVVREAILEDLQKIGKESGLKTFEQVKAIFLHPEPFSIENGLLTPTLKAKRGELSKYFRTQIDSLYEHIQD
Chain of UniProt Q5JTZ9 (Q5JTZ9 whole entry, looked up): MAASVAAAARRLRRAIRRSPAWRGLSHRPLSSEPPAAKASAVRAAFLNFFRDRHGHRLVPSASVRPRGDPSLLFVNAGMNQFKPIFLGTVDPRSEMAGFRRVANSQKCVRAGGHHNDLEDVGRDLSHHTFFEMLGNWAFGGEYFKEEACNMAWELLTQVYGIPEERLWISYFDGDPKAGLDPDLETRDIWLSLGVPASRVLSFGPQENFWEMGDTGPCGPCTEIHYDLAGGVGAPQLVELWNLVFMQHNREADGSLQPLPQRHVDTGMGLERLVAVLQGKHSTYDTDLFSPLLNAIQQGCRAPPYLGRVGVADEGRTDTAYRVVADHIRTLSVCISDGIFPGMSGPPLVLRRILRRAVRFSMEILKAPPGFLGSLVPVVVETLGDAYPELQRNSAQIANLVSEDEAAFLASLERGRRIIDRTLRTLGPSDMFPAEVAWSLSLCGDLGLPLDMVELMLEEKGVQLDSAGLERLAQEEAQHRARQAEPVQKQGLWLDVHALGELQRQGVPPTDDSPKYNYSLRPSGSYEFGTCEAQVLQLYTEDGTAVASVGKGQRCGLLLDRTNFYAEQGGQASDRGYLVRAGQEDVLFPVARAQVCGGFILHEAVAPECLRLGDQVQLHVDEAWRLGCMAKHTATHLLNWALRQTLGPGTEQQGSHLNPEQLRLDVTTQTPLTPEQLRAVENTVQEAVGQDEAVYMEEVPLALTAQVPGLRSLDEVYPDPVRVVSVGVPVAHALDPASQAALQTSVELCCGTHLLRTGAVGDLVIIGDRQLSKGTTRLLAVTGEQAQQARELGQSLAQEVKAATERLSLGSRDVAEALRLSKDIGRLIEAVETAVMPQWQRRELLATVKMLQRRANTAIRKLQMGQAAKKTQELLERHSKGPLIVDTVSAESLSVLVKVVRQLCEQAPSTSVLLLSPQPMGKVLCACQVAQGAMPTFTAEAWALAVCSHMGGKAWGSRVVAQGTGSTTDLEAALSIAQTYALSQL
Chain of UniProt Q8N6H7 (Q8N6H7 whole entry, looked up): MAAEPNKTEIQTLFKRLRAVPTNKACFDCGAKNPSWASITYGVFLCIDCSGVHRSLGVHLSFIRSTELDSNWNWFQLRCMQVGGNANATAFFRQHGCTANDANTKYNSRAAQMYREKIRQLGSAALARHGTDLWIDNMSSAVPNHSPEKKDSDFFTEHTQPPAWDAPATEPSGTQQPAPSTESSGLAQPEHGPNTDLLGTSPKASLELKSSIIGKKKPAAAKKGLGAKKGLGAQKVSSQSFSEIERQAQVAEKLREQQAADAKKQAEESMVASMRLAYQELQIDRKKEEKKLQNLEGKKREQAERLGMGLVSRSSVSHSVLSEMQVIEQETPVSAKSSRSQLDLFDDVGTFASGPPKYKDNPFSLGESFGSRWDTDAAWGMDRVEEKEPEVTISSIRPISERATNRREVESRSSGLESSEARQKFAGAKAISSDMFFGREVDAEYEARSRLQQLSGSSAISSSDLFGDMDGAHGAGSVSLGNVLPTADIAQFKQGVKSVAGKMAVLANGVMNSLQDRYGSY

| Target | log2 fold change (erlotinib) | log2 fold change [1] | log2 fold change [2] | log2 fold change [3] | log2 fold change [4] | log2 fold change [5] | log2 fold change [6] | log2 fold change [7] | log2 fold change [8] | log2 fold change [9] |
| --- | --- | --- | --- | --- | --- | --- | --- | --- | --- | --- |
| BZW2 (UniProt Q9Y6E2) | -0.018 | 0.106 | 0.054 | -0.016 | 0.033 | 0.026 | 0.022 | 0.013 | 0.037 | -0.021 |
| ARFGAP2 (UniProt Q8N6H7) | 0.017 | 0.034 | 0.019 | -0.016 | 0.06 | 0 | -0.01 | -0.007 | -0.053 | -0.009 |
| ADD1 isoform 3 (UniProt P35611) | 0.041 | 0.018 | -0.013 | -0.022 | 0.071 | 0.004 | -0.08 | -0.018 | -0.018 | 0.023 |
| ACSL5 isoform 3 (UniProt Q9ULC5) | 0.044 | 0.039 | -0.021 | 0.028 | -0.029 | -0.011 | -0.007 | 0.047 | -0.003 | 0.061 |
| ACSL1 (UniProt P33121) | -0.015 | 0.067 | 0.017 | 0.03 | 0.005 | 0.018 | 0.057 | 0.016 | -0.021 | 0.002 |
| ATP11A (UniProt P98196) | -0.038 | 0.015 | 0.004 | 0.005 | -0.038 | 0.035 | -0.048 | -0.085 | -0.035 | 0.012 |
| ALKBH4 (UniProt Q9NXW9) | 0.067 | 0.084 | 0.018 | 0.078 | 0.106 | -0.129 | 0.032 | -0.006 | -0.074 | 0.091 |
| ATG4B isoform 2 (UniProt Q9Y4P1) | -0.008 | 0.078 | 0.017 | 0.178 | 0.118 | 0.089 | 0.143 | -0.046 | -0.087 | -0.033 |
| BAP1 (UniProt Q92560) | 0.182 | -0.013 | -0.142 | -0.048 | -0.128 | 0.06 | -0.104 | -0.05 | -0.078 | -0.088 |
| AARS2 (UniProt Q5JTZ9) | 0.148 | -0.035 | 0.058 | -0.019 | 0.083 | 0.011 | 0.025 | 0.021 | -0.003 | 0.021 |
| AKT1 (UniProt P31749) | 0.095 | 0.034 | 0.101 | -0.067 | 0 | 0.184 | 0.117 | 0.059 | -0.026 | 0.164 |
| ATP6V1H (UniProt Q9UI12) | -0.055 | 0.015 | 0.034 | 0.035 | -0.008 | 0.045 | -0.131 | 0.024 | -0.051 | -0.097 |
| AP2A2 isoform 2 (UniProt O94973) | 0.007 | 0.014 | -0.004 | -0.012 | 0.007 | 0.004 | 0.072 | -0.118 | -0.284 (active) | 0.028 |
| ATP6V1C1 (UniProt P21283) | -0.103 | 0.02 | -0.135 | -0.021 | -0.011 | 0.046 | -0.244 | 0.045 | -0.067 | -0.227 |
| ATAD3A isoform 2 (UniProt Q9NVI7) | -0.036 | 0.02 | -0.045 | 0.006 | -0.038 | -0.013 | -0.04 | 0.017 | 0.037 | -0.101 |
| BCLAF1 (UniProt Q9NYF8) | 0.036 | 0.075 | -0.046 | 0.082 | -0.304 | -0.018 | 0.143 | -0.063 | -0.089 | -0.15 |
